Screens (PubChem BioAssay)
PrP 5UTR inh – inhibition of PrP 5' UTR reporter expression | cell-based PrP 5' UTR mRNA reporter, plate reader | inhibition, % (concentration not given with the values) | 340,000 compounds, 0.35% hits | AID 488862; in the data active = inhibition above about 52%; also: 0 = median of the neutral control wells
PfHsp40 rescue – restores yeast growth despite PfHsp40 toxicity | S. cerevisiae expressing PfHsp40, growth rescue, ATP luminescence | 340,000 compounds, 0.68% hits | growth rescue, % at 12.5 µM; in the data active = growth rescue above about 28%, passing the limit was not always enough; inconclusive = no clear call, values can overlap the other calls;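 also: yeast W303a lacking pdr1 and pdr3 grown in galactose medium; growth measured after three days at 30 °C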
BJeLR lethal – BJeLR cell viability loss | 300,000 compounds, 0.17% hits | inhibition, % (test concentration not listed) | BJeLR (HRASV12) viability, CellTiter-Glo ATP luminescence, 48 h | AID 1554; in the data active = inhibition above about 50%; inconclusive = no clear call, values can overlap the other calls
GDH-TPI inh – GDH-TPI coupled enzyme inhibition counter-screen. GDH-TPI coupled enzyme counterscreen, NADH absorbance. inhibition, % at 4.8 µM. 360,000 compounds, 1.2% hits; in the data active = inhibition above about 30%;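 also: 0% = DMSO wells and 100% = wells lacking the enzyme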
PrPC surface inh – reduces human prion protein on the cell surface. P04156. cell surface PrPC, TR-FRET read-out. inhibition, % at 13.8 µM. 370,000 compounds, 0.43% hits; in the data active = inhibition above about 24%; also: 0% = median of the test wells and 100% = reference compound wells
Mtb FBA inh – inhibitors of M. tuberculosis fructose-bisphosphate aldolase | P9WQA3 | 360,000 compounds, 2.3% hits | inhibition, % at 1 µM | purified M. tuberculosis FBA, fluorescence read-out; in the data active = inhibition above about 27%;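 also: 0% = vehicle and 100% = reference inhibitor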
PrPC confirm – confirmation of inhibitors of cell surface human prion protein; shares compounds with PrPC surface inh; cell surface PrPC level, TR-FRET; inhibition, % at 13.8 µM; 1,500 compounds, 65% hits; AID 743200; in the data active = inhibition above about 25%
LD9 tox – counter-screen for PrPc inhibitors: cytotoxicity in LD9 cells. shares compounds with PrPC surface inh. luminescence viability. inhibition, % at 13.8 µM. 1,500 compounds, 29% hits. AID 743201; in the data active = inhibition above about 9.5%
* hit, by the source's call; ? = inconclusive; · = not tested or not shown. An excerpt weighted towards active compounds, which were near 4.5% of everything screened.

SMILES	PrP 5UTR inh	PfHsp40 rescue	BJeLR lethal	GDH-TPI inh	PrPC surface inh	Mtb FBA inh	PrPC confirm	LD9 tox
Cc1ccc(NS(=O)(=O)c2ccc3c(c2)NC(=O)CCS3)cc1C	-7	-1	3	12	25*	4	18	27*
CC1CCC(NC(=O)COC(=O)c2cccnc2Cl)CC1 (stereo not given)	-24	2	·	1	7	2	·	·
COC(=O)CSc1ncnc2scc(-c3ccccc3)c12	-10	0	2	-10	50*	1	67*	-1
C(=N\Nc1nc2ccccc2[nH]1)/c1cccc2cccnc12	-3	-1	42	18	13	-1	·	·
CCN1CCCC1CNC(=O)c1cc2c(-c3ccc(Cl)cc3)nn(C)c2s1 (stereo not given)	-7	0	7	4	·	22	·	·
CC1CN(c2ccc(Cl)cc2)c2nc3c(c(=O)[nH]c(=O)n3C)n2C1 (stereo not given)	0	0	-7	8	38*	3	2	-3
CN(C)S(=O)(=O)c1cccc(NC(=O)CSc2ncnc3ccccc23)c1	4	0	8	9	51*	7	77*	-4
CCN(CC)C(=O)Cn1nc(Cc2ccncc2)c2ccccc2c1=O	·	·	·	·	0	·	·	·
O=C(OCC#CCSc1nnc(-c2cccc3ccccc23)o1)C1CCCC1	·	·	·	·	5	·	·	·
CCCC1=[N+](CC)CCn2c(C)ccc21	-12	3	-2	31	-10	-1	·	·
Cc1cc(C)cc(CC(Cc2nc3ccccc3[nH]2)c2nc3ccccc3[nH]2)c1 (stereo not given)	-5	0	-1	11	28*	0	30*	1
C[C@H](O)[C@@H]1CN2CCc3ccc(N4CCOCC4)cc3[C@@H]2C[C@@H]1N(C)C(=O)c1ccccc1F	·	·	·	·	-6	·	·	·
N#CC1c2ccccc2-n2nncc2CN1Cc1cc(Cl)cc(Cl)c1 (stereo not given)	33	4	·	-2	68*	3	91*	98*
COC(=O)CSc1nc(Cc2ccccc2)nc2ccccc12	-18	2	7	7	68*	3	91*	-7
COc1ccc(NC(=O)C(CCCCNC(=O)OC(C)(C)C)NC2(C(=O)NCCc3c[nH]c4ccccc34)CCCCC2)cc1 (stereo not given)	·	·	·	·	2	·	·	·
NS(=O)(=O)c1ccc(NC(=O)CSc2nc3ccccc3c(=O)n2-c2ccc(Br)cc2)cc1	·	·	·	·	34*	·	20	-1
COc1cc2ccccc2cc1C(=O)Nc1ccc(Cc2ccncc2)cc1	-50	0	0	1	30*	2	16	19*
NS(=O)(=O)c1c(Sc2ccccc2C(=O)O)ccc2ccccc12	-12	0	-4	13	34*	2	53*	-5
O=c1[nH]c(=O)n(Cc2ccco2)c2c1C(C(F)(F)F)(C(F)(F)F)N=C(Cc1ccccc1)N2	-15	0	5	3	56*	-2	47*	8
Cc1ccc2nc(NCC(=O)NN)nc(-c3ccccc3)c2c1	-13	3	-1	19	-7	26	·	·
COC(=O)[C@]12C[C@H](CC(=O)NCCc3ccccc3OC)C(=O)N(Cc3ccco3)C1=C[C@H](COCc1ccccc1)O[C@@H]2C	·	·	·	·	-3	·	·	·
Cc1[nH]nc(C(F)(F)F)c1N=NN1CCOCC1	-14	-1	·	5	31*	1	40*	65*
CC(C)(C)c1csc(NC(=O)Cn2cnc3ccccc3c2=O)n1	-4	6	0	-1	35*	0	25*	1
Oc1ccc2[nH]cc(CCc3ccccc3)c2c1-c1ccccc1	·	·	·	·	-3	·	·	·
Cc1cccc(-n2c(-c3ccco3)n[nH]c2=S)c1	-9	-2	-6	5	31*	3	33*	-3
Cc1ccnc2c1ccc1cccnc12	26	1	·	0	35*	-3	38*	35*
